Assay results: PubChem BioAssay (NCATS)
Records with an inconclusive call do not appear. The source made the active and inactive calls. Unless noted, the call rests on the fitted dose curve; in most records, active means well fitted curve in the direction sought with a large enough effect; inconclusive means small, poorly fitted or top-dose-only effect, or another doubt; inactive means no such curve, though single readings can be large; an effect the other way counts as inactive or inconclusive.

Legend:
[1] = biological target: Lysosomal acid glucosylceramidase (Homo sapiens) (UniProt P04062); experiment: Glucocerebrosidase-p2 (AID 348; in the data active means potency below about 10 µM; further: potency means the concentration at half of the fitted maximal effect); settings: purified GBA, blue fluorogenic substrate, 40 min
In short: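 Normal human glucocerebrosidase (0.2 nM) with blue fluorogenic substrate (80 uM final) in citrate/phosphate pH 5.9 with 10mM sodium taurocholate, 0.01% tween-20; 40 min RT, NaOH/glycine stop; fluorescence Ex 365/Em 440; AC50 from a titration from 0.6 nM upwards.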

[2] = AP1 Signaling Pathway (AID 357; active means well fitted curve in either direction with a large enough effect, not every such curve was filed as active; further: on the % scale 0 is the no-effect control and ±100 the full control effect); settings: ME-180 AP-1-bla reporter, EGF-induced, beta-lactamase ratio, 5 h; series mostly up to 17.2 µM
In short: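 ME-180 cells with beta-lactamase reporter under AP-1 response element, stimulated with EC50 EGF; compounds tested in titration series, 5 h at 37 °C. CCF4 substrate added 2.5 h at room temperature; 460/530 nm emission ratio gave %activity and AC50.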

[3] = biological target: Cytochrome P450 1A2 (Homo sapiens) (UniProt P05177); experiment: p450-cyp1a2 (AID 410; calls by dose curve; further: potency means the concentration at half of the fitted maximal effect;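 on activity change, negative = inhibition: -100% = full effect of reference inhibitor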); settings: recombinant CYP1A2, luciferin-ME demethylation, luminescence; series mostly up to 25.6 µM
In short: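 Luminescent demethylation readout: Luciferin-ME (100uM, equal to Km) turned over by 20nM CYP1A2 for 60 min at room temperature after NADPH regeneration addition, following 10 min compound preincubation. Normalization used 57 uM furafylline as full inhibition.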

[4] = NFAT Signaling Pathway (AID 444; active means well fitted curve in either direction with a large enough effect, not every such curve was filed as active;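 further: carbachol stimulus at about its EC50 of 1 µM final; on the % scale 0 is the no-effect control and ±100 the full control effect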); settings: Jurkat NFAT-bla M1, carbachol, beta-lactamase ratio, 5 h
In short: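 Jurkat cells with NFAT-driven β-lactamase reporter and co-expressed M1 receptor, stimulated with carbachol (final 1 uM, ~EC50), compound titration, 5 h at 37 °C. CCF4 loaded 1 h at RT; 460/530 nm ratio gave %activity and AC50.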

[5] = Stat Signaling Pathway (AID 446; active means well fitted curve in either direction with a large enough effect, not every such curve was filed as active;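 further: ME-180 cervical cancer cells given 40 pM IL-6 alongside compound; SIE-controlled beta-lactamase reporter measured as 460/530 nm FRET emission ratio; on the % scale 0 is the no-effect control and ±100 the full control effect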); settings: ME-180 (cervical carcinoma) SIE beta-lactamase reporter, IL-6 stimulated, 5 h; series mostly up to 17.2 µM
In short: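 FRET read-out (405 nm excitation, 460/530 nm emission) of a beta-lactamase reporter under a STAT-inducible element in ME-180 cervical carcinoma cells. Cells with compound receive 40 pM IL-6 for 5 h. Values are normalised to AC90 stimulation and AC90 JAK-inhibitor controls.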

[6] = biological target: Glucocorticoid receptor (Homo sapiens) (UniProt P04150); experiment: GR-EFC Redistribution (AID 451; calls by dose curve; further: potency means the concentration at half of the fitted maximal effect); settings: CHO-K1 GR-EFC translocation, beta-gal luminescence, 2 h
In short: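 CHO-K1 cells expressing nuclear EA and GR-ED fragments of b-gal; compounds titrated up to 46 uM final, 2 h at 37 C. GR nuclear translocation read as complemented b-gal luminescence after 1 h RT detection.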

[7] = biological target: 3',5'-cyclic-AMP phosphodiesterase 4B (Homo sapiens) (UniProt Q07343); experiment: qHTS Assay for Inhibitors of PDE-IV (AID 607; active means well fitted activation curve with a large enough effect in the main read-out, with a control signal flat, not every such curve was filed as active; further: % of control where 0% means no effect); settings: HEK293 ACTOne CNG channel cells, membrane potential fluorescence; series mostly up to 22.9 µM
In short: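 Cell-based read-out of cAMP via a modified cyclic nucleotide-gated channel and membrane potential dye (535/590 nm) in HEK293 cells expressing PDE4 endogenously. Compounds tested up to 22.9 uM final; 100 uM RO 20-1724 reference.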

[8] = biological target: Cytochrome P450 3A4 (Homo sapiens) (UniProt P08684); experiment: qHTS Assay for Activators of Cytochrome P450 3A4 (AID 885); settings: recombinant CYP3A4, Luciferin-PPXE luminescence, 60 min; series mostly up to 57.1 µM; further: nearly all actives have a fitted effect of over 65% in size; further: potency means the concentration at half of the fitted maximal effect
In short: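 Luminescent readout of luciferin formed from 25 uM Luciferin-PPXE (KM level) by 20 nM CYP3A4 in 200 mM KPO4, with 60 min NADPH-driven reaction at room temperature after 10 min compound exposure. Ketoconazole (57 uM) defined 100% inhibition.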

[9] = biological target: Vitamin D3 receptor (Homo sapiens) (UniProt P11473); experiment: qHTS assay for small molecule antagonists of vitamin D receptor signaling (AID 588541; calls by dose curve;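 further: receptor activated by calcitriol during compound treatment; on the % scale 0 is the no-effect control and ±100 the full control effect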); settings: HEK293T VDR-UAS-bla, beta-lactamase ratio, antagonist mode; series mostly up to 76.7 µM
In short: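 VDR-UAS-bla HEK293T cells in 2% charcoal-stripped FBS were stimulated with 1-alpha,25-dihydroxyvitamin D3 (3 nM final) plus compound for 16 h at 37 C. The beta-lactamase CCF4 readout was normalized to 50 nM agonist and DMSO, and Hill fits gave IC50.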

[10] = qHTS assay to identify small molecules that stimulate interleukin-8 (IL-8) secretion (AID 651758; active means well fitted activation curve with a large enough effect in the signal ratio; the % refers to the signal ratio; further: 0% is about no effect); settings: HTRF ratio (665/615); series mostly up to 92.2 µM
In short: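 Compounds are added to THP-1 cells (2000 per well) and left 16 hrs at 37 C. A labeled anti-IL-8 antibody pair is then added, and IL-8 secretion is measured by time-resolved FRET after 1-3 hrs at room temperature.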

[11] = qHTS assay for small molecule antagonists of the retinoid-related orphan receptor gamma (ROR-gamma) signaling pathway - cell viability counter screen (AID 720652; active means well fitted curve in the direction sought with a large enough effect in the repeat runs; an effect the other way counts as inactive or inconclusive); settings: RORgamma reporter cell line viability counter screen; series mostly up to 92.2 µM
In short: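 Cytotoxicity counter screen: intracellular ATP (CellTiter-Glo luminescence) measured in the doxycycline-induced CHO RORE-luciferase reporter line after 16 hr compound exposure at 37 C, 5% CO2.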

[12] = Confirmation and Secondary Assay for Modulators of Hemoglobin Beta Chain Splicing at IVS2 654 locus (AID 910); settings: HeLa EGFP-654 splicing reporter, GFP fluorescence, 48 h; series mostly up to 46.1 µM;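 further: HeLa cells stably carrying EGFP split by mutant beta-globin IVS2-654 intron; % of control where 0% means no effect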
In short: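 HeLa cells stably expressing EGFP interrupted by β-globin IVS2-654 intron, seeded overnight in Opti-MEM/2% FCS, then treated 2 days at 37 °C. Restored splicing read as total peak GFP intensity per well by laser scanning cytometry (488 nm excitation, 500–520 nm emission); 500 nM antisense PNA as control.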

[13] = Confirmation and Secondary Assay for Modulators of Hemoglobin Beta Chain Splicing at IVS2 705 locus (AID 930); settings: HeLa EGFP-705 splicing reporter, GFP fluorescence, 48 h; series mostly up to 46.1 µM;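 further: HeLa cells stably expressing the EGFP-705 splicing reporter; % of control where 0% means no effect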
In short: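 HeLa cells stably carrying EGFP interrupted by mutant beta-globin IVS2-705 intron (CMV-driven) were seeded at 500 cells/well, treated next day with compound for 2 days at 37C; corrected splicing restores EGFP, read as total peak GFP intensity per well.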

[14] = biological target: Luciferin 4-monooxygenase (Photinus pyralis) (UniProt P08659); experiment: Biochemical firefly luciferase enzyme assay for NPC (AID 624030);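 further: purified P. pyralis luciferase at 10 nM with luciferin and ATP substrate; 0% = DMSO and -100% = full luciferase inhibition by PTC124 control; nearly all actives have a fitted effect of over 70% in size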; settings: purified P. pyralis luciferase, luminescence, 5 min; series mostly up to 58.6 µM
In short: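 Purified P. pyralis luciferase at 10 nM in 50 mM Tris Acetate (final), luminescence read within 5 minutes of enzyme addition to compounds. Activity normalised to PTC124 versus DMSO; concentration-response curves classed by r2, magnitude and activity.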

[15] = qHTS profiling for inhibitors of Plasmodium falciparum proliferation (AID 504749);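 further: 0% = DMSO vehicle and full inhibition = artemisinin control; nearly all actives have a fitted effect of over 60% in size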; settings: P. falciparum in erythrocytes, SYBR Green DNA, 72 h, at 12.8 µM (top of the series)
In short: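 Each compound contacts P. falciparum-infected red blood cells for 72 h at 37 C; lysis buffer (Tris, EDTA, saponin, Triton X, SYBR Green I) is added and fluorescence measured next morning; values normalized to controls.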

[16] = biological target: Ubiquitin carboxyl-terminal hydrolase 1 (Homo sapiens) (UniProt O94782); experiment: Inhibitors of USP1/UAF1: Pilot qHTS (AID 504865); settings: purified USP1/UAF1, Ub-rhodamine cleavage fluorescence; series mostly up to 114 µM;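 further: rhodamine fluorescence freed from ubiquitin-rhodamine substrate followed over time; top concentration of the series differs between compounds; on the % scale 0 is the no-effect control and ±100 the full control effect; nearly all actives have a fitted effect of over 35% in size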
In short: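 Enzyme-free wells gave the negative control, while test wells held 1nM USP1/UAF1 preincubated with compound for 15 min at room temperature. Ub-Rho at 150nM final started the reaction, and fluorescence at 480/540 nm was recorded kinetically.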

[17] = biological target: Peroxisome proliferator-activated receptor delta (Homo sapiens) (UniProt Q03181); experiment: qHTS assay for small molecule antagonists of peroxisome proliferator-activated receptor delta signaling (AID 588535; active means well fitted inhibition curve with a large enough effect in the signal ratio, with a control signal flat, not every such curve was filed as active; the % refers to the signal ratio); settings: HEK293T PPARd-UAS-bla, beta-lactamase FRET ratio, 18 h; series mostly up to 76.7 µM
In short: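 Fluorescence from CCF4-loaded GeneBLAzer PPAR-delta-UAS-bla HEK293T cells (2 hrs RT loading) quantified reporter inhibition after an 18 hr, 37 C compound exposure across a titration.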

[18] = biological target: Androgen receptor (Homo sapiens) (UniProt P10275); experiment: qHTS assay for small molecule agonists of androgen receptor signaling (AID 588515; active means well fitted curve in the direction sought with a large enough effect in the signal ratio, with a control signal flat; the % refers to the signal ratio; further: on the % scale 0 is the no-effect control and ±100 the full control effect); settings: AR-UAS-bla HEK293, beta-lactamase ratio, agonist 16 h; active compounds read high
In short: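 Stimulation of an AR-responsive β-lactamase reporter in GripTite HEK293 cells was measured after 16 h compound exposure at 37 °C, via CCF4 fluorescence after 2 h RT. EC50 from Hill fits, normalized to R1881 at 30 nM.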

[19] = biological target: Androgen receptor (Homo sapiens) (UniProt P10275); experiment: qHTS assay for small molecule antagonists of androgen receptor signaling (AID 588516; active means well fitted curve in the direction sought with a large enough effect in the signal ratio, with a control signal flat, not every such curve was filed as active; the % refers to the signal ratio; further: on the % scale 0 is the no-effect control and ±100 the full control effect); settings: AR-UAS-bla HEK293, beta-lactamase ratio, antagonist mode, 16 h; series mostly up to 76.8 µM
In short: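 Compounds tested in titration against 10 nM R1881 in AR-responsive bla reporter HEK 293 cells; CCF4 fluorescence (460/530 nm) after 16 h exposure gave IC50 and efficacy.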

Sequence of Ubiquitin carboxyl-terminal hydrolase 1 (Homo sapiens) (O94782 whole entry, looked up): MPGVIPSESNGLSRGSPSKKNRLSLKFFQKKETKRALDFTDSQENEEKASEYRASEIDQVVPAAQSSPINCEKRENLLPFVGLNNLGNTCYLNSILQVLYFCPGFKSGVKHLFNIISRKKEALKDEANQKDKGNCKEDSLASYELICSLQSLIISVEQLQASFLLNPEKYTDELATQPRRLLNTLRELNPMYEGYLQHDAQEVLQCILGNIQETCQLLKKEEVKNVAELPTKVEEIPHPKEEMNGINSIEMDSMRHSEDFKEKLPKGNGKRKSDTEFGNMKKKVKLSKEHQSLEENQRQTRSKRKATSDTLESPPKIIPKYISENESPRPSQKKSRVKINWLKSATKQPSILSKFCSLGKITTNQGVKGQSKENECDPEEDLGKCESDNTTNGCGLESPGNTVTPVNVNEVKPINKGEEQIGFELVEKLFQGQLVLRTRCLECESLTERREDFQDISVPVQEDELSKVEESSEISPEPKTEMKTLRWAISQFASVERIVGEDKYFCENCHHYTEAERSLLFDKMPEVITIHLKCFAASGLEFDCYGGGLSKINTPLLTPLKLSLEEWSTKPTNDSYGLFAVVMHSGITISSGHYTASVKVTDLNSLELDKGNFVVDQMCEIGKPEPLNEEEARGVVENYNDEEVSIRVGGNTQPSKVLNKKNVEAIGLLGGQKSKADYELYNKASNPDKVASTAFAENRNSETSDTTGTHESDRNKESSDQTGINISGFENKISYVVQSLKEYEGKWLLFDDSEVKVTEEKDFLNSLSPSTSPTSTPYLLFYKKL
Sequence of Cytochrome P450 1A2 (Homo sapiens) (P05177 whole entry, looked up): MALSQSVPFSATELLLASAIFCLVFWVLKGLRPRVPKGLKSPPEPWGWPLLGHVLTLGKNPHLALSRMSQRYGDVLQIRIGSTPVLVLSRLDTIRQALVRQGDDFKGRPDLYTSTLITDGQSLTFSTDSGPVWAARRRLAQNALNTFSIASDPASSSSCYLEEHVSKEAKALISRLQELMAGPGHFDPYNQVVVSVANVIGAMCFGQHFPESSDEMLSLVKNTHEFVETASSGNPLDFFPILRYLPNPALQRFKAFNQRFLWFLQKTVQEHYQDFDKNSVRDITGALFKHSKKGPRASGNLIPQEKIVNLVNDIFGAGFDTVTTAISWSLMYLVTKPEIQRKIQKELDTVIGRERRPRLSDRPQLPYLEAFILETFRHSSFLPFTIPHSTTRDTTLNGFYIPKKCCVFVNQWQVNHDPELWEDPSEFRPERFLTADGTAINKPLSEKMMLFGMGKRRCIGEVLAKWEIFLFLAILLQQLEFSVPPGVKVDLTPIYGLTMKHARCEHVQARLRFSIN
Sequence of Luciferin 4-monooxygenase (Photinus pyralis) (P08659 whole entry, looked up): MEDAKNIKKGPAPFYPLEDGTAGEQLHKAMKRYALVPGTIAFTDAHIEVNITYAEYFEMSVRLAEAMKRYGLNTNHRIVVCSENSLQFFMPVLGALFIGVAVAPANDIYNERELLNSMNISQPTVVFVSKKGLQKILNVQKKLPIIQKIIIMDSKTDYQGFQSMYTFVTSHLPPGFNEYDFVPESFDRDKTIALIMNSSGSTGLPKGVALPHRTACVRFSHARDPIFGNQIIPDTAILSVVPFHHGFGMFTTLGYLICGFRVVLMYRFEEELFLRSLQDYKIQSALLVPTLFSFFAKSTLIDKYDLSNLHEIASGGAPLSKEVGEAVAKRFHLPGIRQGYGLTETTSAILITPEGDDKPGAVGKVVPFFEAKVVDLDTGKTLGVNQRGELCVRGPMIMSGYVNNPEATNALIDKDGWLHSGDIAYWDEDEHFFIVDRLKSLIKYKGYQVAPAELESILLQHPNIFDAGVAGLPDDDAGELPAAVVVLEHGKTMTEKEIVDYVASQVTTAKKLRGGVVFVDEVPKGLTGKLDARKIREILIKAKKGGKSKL
Sequence of Lysosomal acid glucosylceramidase (Homo sapiens) (P04062 whole entry, looked up): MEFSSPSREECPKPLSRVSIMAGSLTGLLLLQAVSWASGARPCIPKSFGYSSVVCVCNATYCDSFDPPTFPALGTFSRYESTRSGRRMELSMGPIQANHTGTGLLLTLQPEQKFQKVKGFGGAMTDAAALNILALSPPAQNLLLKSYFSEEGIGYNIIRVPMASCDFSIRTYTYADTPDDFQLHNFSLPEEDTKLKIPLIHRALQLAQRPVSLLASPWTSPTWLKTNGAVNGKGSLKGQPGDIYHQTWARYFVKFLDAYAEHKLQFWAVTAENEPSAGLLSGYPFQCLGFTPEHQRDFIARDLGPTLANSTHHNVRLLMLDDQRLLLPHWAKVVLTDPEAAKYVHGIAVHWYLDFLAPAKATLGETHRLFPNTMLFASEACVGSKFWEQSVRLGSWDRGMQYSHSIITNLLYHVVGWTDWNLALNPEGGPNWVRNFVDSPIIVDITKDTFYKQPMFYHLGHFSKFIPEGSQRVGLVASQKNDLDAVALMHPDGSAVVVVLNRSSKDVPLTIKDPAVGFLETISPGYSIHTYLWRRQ
Sequence of Vitamin D3 receptor (Homo sapiens) (P11473 whole entry, looked up): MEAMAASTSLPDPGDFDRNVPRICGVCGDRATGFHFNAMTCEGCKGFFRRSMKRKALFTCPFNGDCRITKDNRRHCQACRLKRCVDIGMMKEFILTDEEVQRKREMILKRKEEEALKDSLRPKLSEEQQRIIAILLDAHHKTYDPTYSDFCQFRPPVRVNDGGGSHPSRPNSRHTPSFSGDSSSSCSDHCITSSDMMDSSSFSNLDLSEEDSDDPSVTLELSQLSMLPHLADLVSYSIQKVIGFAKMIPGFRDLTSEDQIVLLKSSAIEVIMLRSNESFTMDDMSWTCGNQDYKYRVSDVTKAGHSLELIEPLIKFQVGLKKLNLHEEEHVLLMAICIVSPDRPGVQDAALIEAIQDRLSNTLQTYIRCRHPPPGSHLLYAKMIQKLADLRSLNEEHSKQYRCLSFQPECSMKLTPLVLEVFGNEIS
Sequence of Glucocorticoid receptor (Homo sapiens) (P04150 whole entry, looked up, the tested form may be a part): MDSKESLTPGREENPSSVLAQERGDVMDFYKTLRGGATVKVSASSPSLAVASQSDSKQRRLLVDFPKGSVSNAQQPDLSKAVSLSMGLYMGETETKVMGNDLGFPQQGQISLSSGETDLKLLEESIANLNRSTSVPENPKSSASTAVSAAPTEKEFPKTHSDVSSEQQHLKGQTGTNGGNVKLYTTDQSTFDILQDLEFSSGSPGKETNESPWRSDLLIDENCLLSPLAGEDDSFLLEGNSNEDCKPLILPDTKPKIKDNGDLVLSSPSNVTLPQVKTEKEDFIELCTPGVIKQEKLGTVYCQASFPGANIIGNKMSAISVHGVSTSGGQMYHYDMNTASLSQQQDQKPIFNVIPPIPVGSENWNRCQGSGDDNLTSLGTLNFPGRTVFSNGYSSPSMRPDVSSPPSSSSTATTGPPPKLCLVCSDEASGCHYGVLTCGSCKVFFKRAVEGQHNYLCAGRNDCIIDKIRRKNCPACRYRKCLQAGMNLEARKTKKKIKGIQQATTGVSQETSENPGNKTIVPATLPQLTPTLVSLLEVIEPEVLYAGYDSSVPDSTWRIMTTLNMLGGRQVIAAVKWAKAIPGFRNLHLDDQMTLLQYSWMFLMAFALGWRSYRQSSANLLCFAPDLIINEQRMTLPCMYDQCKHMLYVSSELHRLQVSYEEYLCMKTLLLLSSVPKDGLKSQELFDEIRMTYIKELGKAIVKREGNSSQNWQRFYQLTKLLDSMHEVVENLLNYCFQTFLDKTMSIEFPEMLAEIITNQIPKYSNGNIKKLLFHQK
Sequence of 3',5'-cyclic-AMP phosphodiesterase 4B (Homo sapiens) (Q07343 whole entry, looked up): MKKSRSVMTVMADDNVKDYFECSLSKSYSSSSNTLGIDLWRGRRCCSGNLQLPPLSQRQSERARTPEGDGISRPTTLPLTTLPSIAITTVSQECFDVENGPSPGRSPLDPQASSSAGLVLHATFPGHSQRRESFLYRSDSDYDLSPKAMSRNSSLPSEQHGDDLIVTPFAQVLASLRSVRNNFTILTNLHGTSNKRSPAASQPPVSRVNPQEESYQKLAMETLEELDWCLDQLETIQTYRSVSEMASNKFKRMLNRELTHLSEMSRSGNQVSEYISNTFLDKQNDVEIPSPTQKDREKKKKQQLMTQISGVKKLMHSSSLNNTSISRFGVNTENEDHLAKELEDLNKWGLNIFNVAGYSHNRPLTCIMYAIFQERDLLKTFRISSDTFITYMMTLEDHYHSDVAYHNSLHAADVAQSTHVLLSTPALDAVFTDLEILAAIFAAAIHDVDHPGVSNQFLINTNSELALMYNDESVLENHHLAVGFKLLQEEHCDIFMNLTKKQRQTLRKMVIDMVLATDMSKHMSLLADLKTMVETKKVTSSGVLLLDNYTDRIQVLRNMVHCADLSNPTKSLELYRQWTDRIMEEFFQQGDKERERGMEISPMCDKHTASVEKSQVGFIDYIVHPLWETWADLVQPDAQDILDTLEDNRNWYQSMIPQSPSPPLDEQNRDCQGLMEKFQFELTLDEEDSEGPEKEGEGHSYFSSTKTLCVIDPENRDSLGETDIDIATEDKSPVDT
Sequence of Cytochrome P450 3A4 (Homo sapiens) (P08684 whole entry, looked up): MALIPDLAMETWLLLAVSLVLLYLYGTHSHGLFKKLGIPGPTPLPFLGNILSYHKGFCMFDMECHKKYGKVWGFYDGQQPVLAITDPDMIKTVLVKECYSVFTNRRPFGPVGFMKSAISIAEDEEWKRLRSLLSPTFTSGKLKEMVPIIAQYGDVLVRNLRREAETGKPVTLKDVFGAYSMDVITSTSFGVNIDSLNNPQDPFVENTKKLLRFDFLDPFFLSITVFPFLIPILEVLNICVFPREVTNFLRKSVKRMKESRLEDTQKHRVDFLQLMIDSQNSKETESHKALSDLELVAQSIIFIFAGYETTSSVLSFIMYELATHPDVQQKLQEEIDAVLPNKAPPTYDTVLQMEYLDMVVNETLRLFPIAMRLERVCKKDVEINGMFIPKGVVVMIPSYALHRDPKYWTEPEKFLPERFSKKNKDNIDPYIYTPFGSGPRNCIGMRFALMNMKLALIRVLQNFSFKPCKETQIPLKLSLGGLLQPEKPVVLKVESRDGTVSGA

O=C(Nc1cccc(F)c1)N1CC2(CCN(C(=O)Oc3ccccc3)CC2)C1
inactive: Potency [1] > 11.4 µM | outcome [2] | activity change, negative = inhibition ([4]; at 7.69 µM (top of the series)) 16.5% | outcome [5] | Potency [6] > 46 µM | Potency [7]
active: Potency [3] 12.6 µM | Potency [8] 12.6 µM

CCCSC(=O)Cl
inactive: outcome [9] | Potency [10] | Potency [11]

S=C=NCc1ccccc1
inactive: Potency [8] | Potency [12] | Potency [13]

Clc1ccc([C@@H](OCCN2CCCCC2)c2ccccc2)cc1
active: Potency [3] 12.6 µM | activity change, negative = inhibition ([4]; at 17.2 µM (top of the series)) -74.4%
inactive: outcome [5] | Potency [6] > 20.6 µM | Potency [14] | activity, negative = inhibition ([15]; parasite line A) -2.83% | activity, negative = inhibition ([15]; parasite line B) -13.1%

CN1[C@@H]2CC(OC(=O)[C@H](CO)c3ccccc3)C[C@@H]1[C@H]1O[C@H]12 (stereo partly specified)
inactive: Potency [16]

CC(C)CN1CCCC2(CCN(C(=O)Oc3ccccc3)CC2)C1
inactive: Potency [1] > 11.4 µM | outcome [2] | outcome [5] | Potency [6] > 46 µM | Potency [7] | Potency [8]

CC(=O)N[C@@H]1CCSC1=O
inactive: outcome [2] | Potency [3] | activity change, negative = inhibition ([4]; at 17.2 µM (top of the series)) -13% | outcome [5] | Potency [6] > 20.6 µM | Potency [7] | Potency [16] | Potency [14]

CC[C@]1(c2cccc(O)c2)CCCCN(C)C1
inactive: outcome [2] | Potency [3] | outcome [5] | Potency [6] > 20.6 µM | Potency [7] | Potency [16] | Potency [14] | activity, negative = inhibition ([15]; parasite line A) -7.81%

COC1C(O)C(C)O[C@H](OC2CC[C@@]3(C=O)C4CC[C@]5(C)C(C6=CC(=O)OC6)CC[C@@]5(O)C4CC[C@@H]3C2)C1O (stereo partly specified)
inactive: Potency [12] | Potency [13] | Potency [16]

COc1ccc(NC(=O)N2CC[C@@]3(CCCN(C(=O)Oc4ccccc4)C3)C2)cc1
inactive: Potency [1] > 11.4 µM | outcome [2] | Potency [3] | activity change, negative = inhibition ([4]; at 7.69 µM (top of the series)) 4.32% | outcome [5] | Potency [6] > 46 µM | Potency [7] | Potency [8]

OCC1CO1 (stereo unspecified)
inactive: Potency [17] | outcome [9]

O=NN(CCO)CCO
inactive: activation [18] 14% | Potency [19] | outcome [9] | Potency [11]
